{"source": "the supplement of paper PMC11417369", "note": "± gives the standard deviation of the averaged measurements. Over roughly 25,000 sequences, “ln(normalized median fluorescence intensity)” has its median near 8.6; the highest 2% begin near 10. Only a selection was taken, and the highest values are over-represented in it overall."}
{"system": "PfAP2-EXP AP2 domain (GST-tagged)", "assay": "gcPBM binding intensity (ln(normalized median fluorescence intensity)); higher = stronger DNA binding", "procedure,_shortened": "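The highest Masliner-normalised natural-log median intensity across replicate spots of either probe orientation is reported as binding intensity. GST-tagged P. falciparum DNA-binding domains expressed in E. coli were applied for 1 h to an Agilent 4 × 180k array of primer-extended double-stranded 36-bp intergenic genomic probes plus negative controls, and bound protein was detected with Alexa488 anti-GST antibody and scanned at 488 nm.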"}
{"sequence": "TCATATCTTTTGAGCACACATATATATATATAAAGG [CACACA_site3338]", "gcPBM binding intensity (ln)": "8.71 ± 0.34"}
{"sequence": "TGAATAATATACATACGTACATACATATATATAATA [XGTACX_site1302]", "gcPBM binding intensity (ln)": "8.32 ± 0.3"}
{"sequence": "AAGAAAAGTAAATATGCATGTAGGGTAGGTTATTTT [TGCATGCA_site46]", "gcPBM binding intensity (ln)": "8.94 ± 0.23"}
{"sequence": "TAAGAAAATATTTATGTATGCATGTCCTAATATTTC [TGCATGCA_site295]", "gcPBM binding intensity (ln)": "8.44 ± 0.3"}
{"sequence": "GAAAGAATAAAATAAACATGCAAATAAAACATAAAA [TGCATGCA_site471]", "gcPBM binding intensity (ln)": "9.27 ± 0.25"}
{"sequence": "CATCCAAAAATATTATGTACTAAATTTGGATGTATT [XGTACX_site3954]", "gcPBM binding intensity (ln)": "8.48 ± 0.47"}
{"sequence": "TTTTCCTTATATTATGCATGCAGGGTTTGACATTAT [TGCATGCA_site826]", "gcPBM binding intensity (ln)": "10.3 ± 0.34"}
{"sequence": "AACTTATTAAGCCCTCCACATTTCTCTACTACAACT [CACACA_negctrl_site1552]", "gcPBM binding intensity (ln)": "8.61 ± 0.43"}
{"sequence": "TATAGGTATATATTATGTACTTATAATTATATAGAT [XGTACX_site1912]", "gcPBM binding intensity (ln)": "8.52 ± 0.35"}
{"sequence": "ATTATATATAAATATACACACATATATAAAATACAT [CACACA_site5298]", "gcPBM binding intensity (ln)": "8.39 ± 0.28"}
{"sequence": "ATATATATATATAATGCACACATTATGAATTATGTA [CACACA_site3384]", "gcPBM binding intensity (ln)": "9.98 ± 0.26"}
{"sequence": "AATGATACACATATATGTACATATATATATATATAT [XGTACX_site5391]", "gcPBM binding intensity (ln)": "10 ± 0.58"}
{"sequence": "CACAGACACGGACACACACACATATATAATATATAT [CACACA_site4495]", "gcPBM binding intensity (ln)": "8.84 ± 0.33"}
{"sequence": "ATAAAAATGGTGTTAACACACACATATATATATATA [CACACA_site8089]", "gcPBM binding intensity (ln)": "10.1 ± 0.38"}
{"sequence": "TACATTTTTATTTTTACACACATATATATATATATA [CACACA_site1021]", "gcPBM binding intensity (ln)": "10.1 ± 0.31"}
{"sequence": "AACATATTTATATACACACACATATTTATATGAAAT [CACACA_site6268]", "gcPBM binding intensity (ln)": "8.39 ± 0.33"}
{"sequence": "ATATATATATATAACACACGCAAAAAAATTAAATAA [CACACA_site1400]", "gcPBM binding intensity (ln)": "9.96 ± 0.11"}
{"sequence": "TGGTTTCAATAATTAATAAAATATATTATTGTGAAA [CACACA_negctrl_site442]", "gcPBM binding intensity (ln)": "7.95 ± 0.41"}
{"sequence": "ACACATATATAAATATGTACATATATATATATACAT [XGTACX_site1595]", "gcPBM binding intensity (ln)": "8.61 ± 0.23"}
{"sequence": "TATATTGCCCTTCACACACACACATATATATATATA [CACACA_site2492]", "gcPBM binding intensity (ln)": "10.2 ± 0.28"}
{"sequence": "AATATATTTTTTCACTGTACTTTTATTATATATACA [XGTACX_site8312]", "gcPBM binding intensity (ln)": "8.97 ± 0.36"}
{"sequence": "AATTGAAAAGAATGAAGTACACATTTGATGATACAT [XGTACX_site5182]", "gcPBM binding intensity (ln)": "8.62 ± 0.33"}
{"sequence": "AAAAAAAACAGACACACACACATACAAAATATATAT [CACACA_site1449]", "gcPBM binding intensity (ln)": "8.73 ± 0.47"}
{"sequence": "GCTCAATGTTTTACATGTACATATATATATATATAT [XGTACX_site8210]", "gcPBM binding intensity (ln)": "10.2 ± 0.33"}
{"sequence": "ATAAGATGATGGAACTGTAATATATATATATATATA [CACACA_negctrl_site839]", "gcPBM binding intensity (ln)": "10 ± 0.5"}
{"sequence": "CATGTTCATCAGAACGCACACATAATGGTTTACTTA [CACACA_site898]", "gcPBM binding intensity (ln)": "8.47 ± 0.3"}
{"sequence": "CATATACACGAACACACACACATATAAATAAATATA [CACACA_site6379]", "gcPBM binding intensity (ln)": "8.73 ± 0.46"}
{"sequence": "TGAAGAATATTTTTCACACATATATATATATATATA [CACACA_site6080]", "gcPBM binding intensity (ln)": "10.2 ± 0.38"}
{"sequence": "TATAAAAATAATATTACACACATGTAAAATGCCCGT [CACACA_site7522]", "gcPBM binding intensity (ln)": "8.49 ± 0.31"}
{"sequence": "CATTTTAAAGAAAATACACACAAAAATAGATATATA [CACACA_site6773]", "gcPBM binding intensity (ln)": "8.66 ± 0.38"}
{"sequence": "ATTTTTTATGAAAATAAACACACGATTTATTATATA [CACACA_site1312]", "gcPBM binding intensity (ln)": "8.14 ± 0.33"}
{"sequence": "TATATATATATATATACACACATATATATAAATATA [CACACA_site2035]", "gcPBM binding intensity (ln)": "10.2 ± 0.26"}
{"sequence": "ATATATATATATATATGTACATATGTATGTGTTTGT [XGTACX_site397]", "gcPBM binding intensity (ln)": "9.93 ± 0.42"}
{"sequence": "ATCTGACAAAAGTGTACACATATATATATATATATA [CACACA_site4814]", "gcPBM binding intensity (ln)": "10.2 ± 0.61"}
{"sequence": "ATATATATATGTTACTGTACTAATTTATATGTTAAT [XGTACX_site3341]", "gcPBM binding intensity (ln)": "9.665 ± 0.064"}
{"sequence": "TACAATTCGTAATACACACACATATATATATATATT [CACACA_site3751]", "gcPBM binding intensity (ln)": "8.62 ± 0.36"}
{"sequence": "TGATATATATATATATATATAACACACGCAAAAAAA [TGCATGCA_negctrl_site240]", "gcPBM binding intensity (ln)": "8.73 ± 0.51"}
{"sequence": "AAGACAATATATGCAGTGCATATACATACATATATA", "gcPBM binding intensity (ln)": "8.65 ± 0.25"}
{"sequence": "ATTTTTTTTTTTAATACACACAATTTTGATGAAGCA [CACACA_site3157]", "gcPBM binding intensity (ln)": "8.26 ± 0.41"}
{"sequence": "TTTCTTTTTATATTCACACATAAATATATATATATA [CACACA_site6053]", "gcPBM binding intensity (ln)": "9.81 ± 0.28"}
{"sequence": "TGTATGTATAATTGAGTGCACAGAAAAAAAAAAGAA", "gcPBM binding intensity (ln)": "9.6 ± 0.17"}
{"sequence": "ATATATTTATATTTGTGTACATATTTATTATATTTA [XGTACX_site404]", "gcPBM binding intensity (ln)": "8.46 ± 0.28"}
{"sequence": "GAATCACTAATTTTTTTACACACCACAATTTAATTT [CACACA_site8311]", "gcPBM binding intensity (ln)": "8.94 ± 0.47"}
{"sequence": "ACACATAATATGTGTAGTACTTTTTCTTTAACATTA [XGTACX_site1436]", "gcPBM binding intensity (ln)": "8.64 ± 0.36"}
{"sequence": "TATAAGTTTATATATACACACATATATATATATATA [CACACA_site3274]", "gcPBM binding intensity (ln)": "10.2 ± 0.34"}
{"sequence": "AAAATGTACTTTTTCTAAAGAGTAATGATGCTTGAT [CACACA_negctrl_site1124]", "gcPBM binding intensity (ln)": "8.52 ± 0.45"}
{"sequence": "TTTATATTGTTTTATTGTACATATATATTTATACAT [XGTACX_site6821]", "gcPBM binding intensity (ln)": "8.81 ± 0.4"}
{"sequence": "TCCTACATATTATAGTGTACATTTTCATGTTCATAT [XGTACX_site4308]", "gcPBM binding intensity (ln)": "8.62 ± 0.39"}
{"sequence": "AAAAATTTTAATTAGGAACACACATATATATATATA [CACACA_site9016]", "gcPBM binding intensity (ln)": "10.1 ± 0.27"}
{"sequence": "CTCATCCTTACATACACACACATATATATATATATA [CACACA_site103]", "gcPBM binding intensity (ln)": "10.2 ± 0.29"}
{"sequence": "TATAAAATTTTTAAAAGTACATATTTTACATAATAC [XGTACX_site2193]", "gcPBM binding intensity (ln)": "8.38 ± 0.26"}
{"sequence": "CATGTGCATATTAAATGTACATATATACATATATAC [XGTACX_site857]", "gcPBM binding intensity (ln)": "8.835 ± 0.064"}
{"sequence": "AATAACCACGGACACACACACATATATATATATATA [CACACA_site5873]", "gcPBM binding intensity (ln)": "10.2 ± 0.46"}
{"sequence": "GCGTTATTAAATAATTCACACACATATATATATATA [CACACA_site8711]", "gcPBM binding intensity (ln)": "10 ± 0.38"}
{"sequence": "ATATATATATATATATGTACATACATATTGTTTGGT [XGTACX_site2284]", "gcPBM binding intensity (ln)": "10.3 ± 0.76"}
{"sequence": "AATGACAACCTTGTCACACATATATATATATATATA [CACACA_site5977]", "gcPBM binding intensity (ln)": "10.2 ± 0.4"}
{"sequence": "ATACGATTGAAACATTGTACATGAATATAAAAAAAT [XGTACX_site5704]", "gcPBM binding intensity (ln)": "8.88 ± 0.47"}
